Results as given in PubChem BioAssay (Tox21).
The source made the active and inactive calls. Calls come from the whole dose curve; as a rule, active = well fitted inhibition curve with a large enough effect in the repeat runs (not every such curve was filed as active); inconclusive = weak or mixed curves; inactive = flat fitted curve, though single readings scatter.

Each compound was assayed against Thyrotropin-releasing hormone receptor (Homo sapiens) (UniProt P34981) (assay: qHTS assay to identify small molecule antagonists of the thyrotropin-releasing hormone receptor (TRHR) signaling pathway (AID 1346877)). Conditions: TRHR-HEK293, TRH-induced calcium fluorescence, antagonist mode; series mostly up to 51.3 µM.
Chain of Thyrotropin-releasing hormone receptor (Homo sapiens) (P34981 whole entry, looked up): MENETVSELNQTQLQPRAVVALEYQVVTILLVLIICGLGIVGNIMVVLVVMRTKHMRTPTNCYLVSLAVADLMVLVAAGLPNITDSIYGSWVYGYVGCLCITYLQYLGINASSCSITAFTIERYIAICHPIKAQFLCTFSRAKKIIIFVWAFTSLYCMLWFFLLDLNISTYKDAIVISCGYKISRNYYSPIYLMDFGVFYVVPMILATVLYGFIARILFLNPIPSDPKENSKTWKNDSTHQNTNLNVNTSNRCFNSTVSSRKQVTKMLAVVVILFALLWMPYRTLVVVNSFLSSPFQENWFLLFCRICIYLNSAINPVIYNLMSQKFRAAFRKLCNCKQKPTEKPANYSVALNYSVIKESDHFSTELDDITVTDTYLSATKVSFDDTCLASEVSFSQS
In short: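 HEK293/TRHR cells, 18 h, 37 °C; Ca2+ dye 2 h; cpd 5 min RT; TRH 1 nM final; fluorescence read 3 min, 1 s intervals; 15 concs, triplicate.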

Question: For `CCn1nc(Cc2ccccc2)cc1C1CCN(C[C@H]2C[C@H](N(C)[C@@H](C(=O)O)C(C)C)C[C@@H]2c2cccc(F)c2)CC1`, which outcome is on record?
Answer: inactive

Question: Which outcome does the source give for `Cc1c(Nc2ncccc2C(=O)O)cccc1C(F)(F)F` here?
Answer: inactive

Question: Which outcome does the source give for `O=Cc1ccc(Cl)c([N+](=O)[O-])c1` here?
Answer: inactive

Question: `CC(=O)OCC(=O)[C@@]1(O)CC[C@H]2[C@@H]3CCC4=CC(=O)C=C[C@]4(C)[C@@]3(F)[C@@H](O)C[C@@]21C` was tested. Which outcome did it give?
Answer: inactive

Question: With `CO[C@@H]1COCC[C@@H]1N[C@@H]1CC[C@@](C(=O)N2CCc3ncc(C(F)(F)F)cc3C2)(C(C)C)C1` as the compound, how does the outcome read?
Answer: inactive

Question: How did the outcome turn out when `O=C1c2ccccc2C(=O)C1c1ccc2cc(S(=O)(=O)O)cc(S(=O)(=O)O)c2n1` was run?
Answer: inactive

Question: How did the outcome turn out when `Clc1cc(Cl)c2c(c1)N=C1CCCCCN1C2` was run?
Answer: inactive

Question: `O=C1c2ccccc2C(=O)C1c1ccc2ccccc2n1` was tested. Which outcome did it give?
Answer: inactive

Question: For `COc1ccc(/C=C/S(=O)(=O)NC(=O)c2ccc(C)cc2Cl)cc1`, which outcome is on record?
Answer: inactive

Question: Which outcome does the source give for `CCCCCCCCOCCCN` here?
Answer: inactive

Question: `S=c1[nH][nH]c(=S)s1` was tested. Which outcome did it give?
Answer: inactive

Question: How did the outcome turn out when `Cc1c(Cl)cccc1[N+](=O)[O-]` was run?
Answer: inactive

Question: With `O=C(O)c1ccc(O)c(O)c1` as the compound, how does the outcome read?
Answer: inactive

Question: For `CC(=O)Oc1cccc2c1C(=O)c1c(OC(C)=O)cc(C(=O)O)cc1C2=O`, which outcome is on record?
Answer: inactive

Question: Which outcome does the source give for `CC(C)NC(=O)c1ccccc1N` here?
Answer: inactive

Question: `CC1=C(C)C(=O)C(CCCCC#CCCCC#CCO)=C(C)C1=O` was tested. Which outcome did it give?
Answer: inactive

Question: How did the outcome turn out when `CC(C)C/C=C(\C=O)c1ccccc1` was run?
Answer: inactive

Question: For `CC(=O)c1ccc(Cl)c(Cl)c1Cl`, which outcome is on record?
Answer: inactive

Question: `COC(=O)C(C)(C)C` was tested. Which outcome did it give?
Answer: inactive

Question: Which outcome does the source give for `C/C(=C\C(C)CC(C)CC(C)C)C1CC(=O)OC1=O` (stereo unspecified) here?
Answer: inactive

Question: For `O=C(O)c1cccc(C(=O)O)c1C(=O)O`, which outcome is on record?
Answer: inactive

Question: For `C[C@H](CN1CCCC1)C(=O)c1ccc(C(F)(F)F)cc1`, which outcome is on record?
Answer: inactive

Question: Which outcome does the source give for `CCc1cnc(C(=O)O)c(C(=O)O)c1` here?
Answer: inactive

Question: For `NC(=O)c1ccccc1C(N)=O`, which outcome is on record?
Answer: inactive

Question: With `O=C(NC1CCN(CCc2c[nH]c3ccccc23)CC1)c1ccccc1` as the compound, how does the outcome read?
Answer: inactive

Question: How did the outcome turn out when `O=C(O)c1ccc2cc(O)ccc2c1` was run?
Answer: inactive

Question: How did the outcome turn out when `CCC(CC)C(=O)O` was run?
Answer: inactive

Question: `SCCOCCOCCS` was tested. Which outcome did it give?
Answer: inactive

Question: How did the outcome turn out when `Oc1ccc(CCNCCCCCCNCCc2ccccc2)cc1O` was run?
Answer: inactive

Question: For `C=CC(C)(O)CC/C=C(/C)CCC=C(C)C` (stereo unspecified), which outcome is on record?
Answer: inactive

Question: Which outcome does the source give for `CCN(CC)CC(=O)OCC(=O)[C@@]1(O)CC[C@H]2[C@@H]3CCC4=CC(=O)CC[C@]4(C)[C@H]3[C@@H](O)C[C@@]21C` here?
Answer: inactive
